Bioassay records (PubChem BioAssay)
BioA inh-1: M. tuberculosis BioA enzyme inhibitors, primary screen, biochemical, plate reader, single point, HTS; purified M. tuberculosis BioA enzyme; actives 0.096% (n = 360,000); 7,8-diaminopelargonic acid synthase BioA (Mycobacterium tuberculosis); AID 602481, 2012; inhibition, % at 9.99 µM; in the data active = inhibition above about 40%; inconclusive = no clear call, values can overlap the other calls
Mtb FBA inh: Mtb FBA enzyme inhibitors, primary screen, biochemical, fluorescence, strain H37Rv; Fructose-bisphosphate aldolase (Mycobacterium tuberculosis (strain ATCC 25618 / H37Rv)), …; inhibition, % at 1 µM; actives 2.3% (n = 360,000); AID 588726, 2011; purified M. tuberculosis FBA, fluorescence read-out; in the data active = inhibition above about 27%;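 note: 0% = vehicle and 100% = reference inhibitor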
Target sequence (P9WQA3 whole entry, looked up): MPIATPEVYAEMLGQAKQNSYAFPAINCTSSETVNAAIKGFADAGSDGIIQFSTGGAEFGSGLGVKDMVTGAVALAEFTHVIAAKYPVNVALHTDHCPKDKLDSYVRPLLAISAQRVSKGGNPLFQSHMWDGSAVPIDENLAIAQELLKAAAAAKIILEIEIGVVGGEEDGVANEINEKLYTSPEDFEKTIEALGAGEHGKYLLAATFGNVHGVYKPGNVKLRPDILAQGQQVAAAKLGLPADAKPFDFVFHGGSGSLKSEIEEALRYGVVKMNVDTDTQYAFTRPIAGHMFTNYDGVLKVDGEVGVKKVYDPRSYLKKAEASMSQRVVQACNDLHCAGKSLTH
GDH-TPI counter: GDH-TPI coupling enzyme inhibitors, primary screen, artefact control for M. tuberculosis FBA inhibitor project, biochemical, absorbance, full deck; GDH-TPI coupled enzyme counterscreen, NADH absorbance; inhibition, % at 4.8 µM; actives 1.2% (n = 360,000); in the data active = inhibition above about 30%;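 note: 0% = DMSO wells and 100% = wells lacking the enzyme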
Rv3671c protease: Rv3671c serine protease inhibitors, primary screen, biochemical, fluorescence polarization, M. tuberculosis H37Rv | AID 2606, 2010 | inhibition, % at 5.96 µM | P9WHR9 | actives 0.048% (n = 320,000); in the data active = inhibition above about 38%;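 note: extracellular domain of Rv3671c used as enzyme; 0% = enzyme with DMSO and 100% = no enzyme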
FadD28 FP inh: inhibitors of FadD28 bisubstrate probe binding, primary screen, biochemical, fluorescence polarization, single point. Mycobacterium tuberculosis FadD28 fatty-acid-AMP ligase. inhibition, % at 12.5 µM. actives 0.22% (n = 360,000); in the data active = inhibition above about 8.5%, passing the limit was not always enough; inconclusive = no clear call, values can overlap the other calls
BioA inh-2: Mtb BioA enzyme inhibitors, dose response, biochemical, plate reader, cherry-pick samples, set 03; max activity, %; AID 651679, 2012; shares compounds with BioA inh-1; purified BioA enzyme; 310 tested, under 10 active;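 note: top concentration of the dilution series was 10 µM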
HepG2 tox 2: cytotoxicity in HepG2 cells, dose response, cytotoxicity control, cell-based, plate reader, cherry-pick, two tests | shares compounds with BioA inh-1 | max activity, % | 310 tested, under 10 active
3T3 cytotox 5: cytotoxicity in NIH3T3 fibroblasts, dose response, cytotoxicity control, cell-based, plate reader, cherry-pick, two tests; shares compounds with BioA inh-1; activity change, negative = cytotoxicity, % at 26 µM; AID 651900, 2012; 310 tested, under 10 active
The depositor's hits bear a star; i = inactive; ? = inconclusive; . = no result shown; + = active, no number; [ ] = dose if it differs, or a comment. An excerpt weighted towards active compounds, which were near 3% of everything screened. Unless noted, the rule behind the calls is not given here.

SMILES	BioA inh-1	Mtb FBA inh	GDH-TPI counter	Rv3671c protease	FadD28 FP inh	BioA inh-2	HepG2 tox 2	3T3 cytotox 5
CCNC(=O)C[C@H]1CC[C@@H]2[C@@H](COc3ccc(NC(=O)Nc4cccc(F)c4)cc3C(=O)N2C)O1	41.7*	.	.	.	.	5.9	i	-4.4
CCCCc1cc(=O)oc2cc(OCC(=O)N3CCC(C(=O)O)(c4ccccc4)CC3)ccc12	0.5	9.8	12.8	-7.5	-5.3	.	.	.
COc1ccc(NC(=O)Nc2ccc3c(c2)C(=O)N([C@@H](C)CO)C[C@H](C)[C@H](CN(C)C(=O)c2ccccc2)OCCCC[C@H](C)O3)cc1	-1.2	.	.	.	.	.	.	.
CCc1c(C)nc2ncnn2c1Nc1ccc(C#N)c(Cl)c1	40.4*	3.3	25.0	1.3	0.3	-5.6	-7.2	-6.6
O=C(O)CSc1ncnc2scc(-c3ccc(Br)cc3)c12	44.9*	0.9	-10.1	-6.6	-0.6	-6.0	19.2	-3.1
CCNC(=O)[C@H]1[C@H](CO)[C@H]2Cn3c(ccc(-c4cccc(F)c4)c3=O)[C@H]2N1C(=O)Cc1cccnc1	41.9*	.	.	.	.	-4.6	i	-0.4
O=C(Nc1cccnc1)C1CCN(S(=O)(=O)c2ccc(Cl)cc2)CC1	85.5*	0.8	0.3	0.9	-0.7	-8.7	-13.3	-2.2
O=C(CSc1nncs1)N1c2ccccc2Sc2ccccc21	43.6*	-0.3	7.8	0.7	-13.8	-2.0	-11.7	-2.7
CO[C@@H](CN(C)C(=O)c1cnccn1)[C@H](C)CN([C@@H](C)CO)S(=O)(=O)c1ccc(C)cc1	0.1	.	.	.	.	.	.	.
COc1ccccc1S(=O)(=O)N1CC[C@@H]2[C@H](CO)Nc3ccc(-c4ccccc4)cc3[C@@H]21	43.2*	.	.	.	.	5.0	i	-4.3[23.5 µM]
Cc1nn(CCC(=O)O)c2nc(-c3cccnc3)cc(C(F)(F)F)c12	47.7*	26.3	10.0	6.0	-1.4	7.1	10.4	-0.5
Cc1noc(C)c1S(=O)(=O)Nc1ccc2c(c1)C(=O)N([C@H](C)CO)C[C@@H](C)[C@@H](CN(C)S(=O)(=O)c1ccc(F)cc1)OCCCC[C@H](C)O2	0.0	.	.	.	.	.	.	.
Nn1c(SC/C=C/c2ccccc2)nnc1-c1cccnc1	109.2*	2.0	-0.6	6.1	-0.9	4.3	-10.8	11.5
O=C(Nc1cccnc1)c1cc2nc(C3CC3)cc(C(F)(F)F)n2n1	89.6*	2.3	4.8	-0.2	-1.3	-3.0	18.9	-0.2
c1ccc(-c2nc3ccccn3c2NCc2ccc3c(c2)OCO3)cc1	0.5	12.1	13.7	0.8	-0.6	.	.	.
CC1CN(C(=O)Nc2ccc3snnc3c2)c2ccccc21 (stereo unspecified)	62.9*	4.5	10.1	-0.8	-4.4	-6.8	16.9	-1.1
COc1ccc(S(=O)(=O)Nc2ccc3c(c2)C(=O)N([C@@H](C)CO)C[C@H](C)[C@@H](CN(C)S(=O)(=O)c2cccs2)OCCCC[C@@H](C)O3)cc1	-0.5	.	.	.	.	.	.	.
Cc1nc2ccc(NC(=O)N3CCOCC3)cc2s1	0.1	0.0	-4.9	1.8	-2.0	.	.	.
O=C(C[C@H]1C[C@H]2c3cc(NC(=O)c4cccnc4)ccc3O[C@H]2[C@H](CO)O1)NCc1ccccn1	40.4*	.	.	.	.	-2.5	i	-5.6
Cc1ccc(/C=C(\CCC(=O)O)c2nc3ccccc3s2)cc1[N+](=O)[O-]	89.7*	-3.0	34.4*	2.7	-0.9	-4.7	5.7	1.9
Cc1ccccc1-c1ccc2c(c1)O[C@@H](CN(C)CC1CC1)[C@@H](C)CN([C@@H](C)CO)S2(=O)=O	0.9	.	.	.	.	.	.	.
CCN(CC)C(=O)[C@H]1C[C@H](CC(=O)NCc2ccco2)C(=O)N2CCc3c([nH]c4cc(-c5ccco5)ccc34)[C@]12C	-2.1	26.8	-4.5	.	-3.4	.	.	.
COc1ccc(-c2nc3ccc(Cl)cn3c2Cc2ccccc2)cc1OC	69.7*	2.9	.	.	-5.8	-8.9	-13.2	-6.7
COc1ccc(C(C)NC(=O)Nc2ccc(C(C)=O)cc2)cc1OC (stereo unspecified)	43.0*	4.3	1.4	-2.4	-0.8	-4.3	7.5	5.0
CN(C(=O)CSc1nc2ccccc2c(=O)n1-c1ccccc1Cl)C1CCS(=O)(=O)C1 (stereo unspecified)	49.6*	1.3	8.7	-1.9	-1.8	9.5	-8.3	0.7
SMILES	BioA inh-1	Mtb FBA inh	GDH-TPI counter	Rv3671c protease	FadD28 FP inh	BioA inh-2	HepG2 tox 2	3T3 cytotox 5
COc1ccc(NC(=O)N(C)C[C@H]2Oc3ccc(NC(=O)C4CC4)cc3C(=O)N([C@H](C)CO)C[C@H]2C)cc1	0.4	.	.	.	.	.	.	.
CO[C@H]1CN(C)C(=O)c2ccc(NC(C)=O)cc2OC[C@@H](C)N(C(=O)c2ccc(F)cc2)C[C@H]1C	49.6*	.	.	.	.	9.6	i	-5.3
O=C(CSc1nnc(-c2ccncc2)n1-c1ccc(Cl)cc1)NCc1cccs1	47.4*	2.3	3.1	0.9	-1.8	-9.6	-13.1	-7.8
CC1(C)CC(=O)C2=C(C1)Nc1ccccc1NC2c1ccc(F)cc1 (stereo unspecified)	-0.5	-0.3	27.4	7.6	-3.3	.	.	.
CCOc1cc(C(=O)NCCN2C(=O)S/C(=C\c3cccnc3)C2=O)cc(OCC)c1OCC	.	1.6	4.7	2.5	-2.2	.	.	.
CNC[C@H]1OCCCC[C@@H](C)Oc2ccc(NS(=O)(=O)c3ccc(Cl)cc3)cc2C(=O)N([C@@H](C)CO)C[C@H]1C	-1.8	.	.	.	.	.	.	.
O=C(C[C@@H]1C[C@@H]2c3cc(NC(=O)c4cccnc4)ccc3O[C@@H]2[C@@H](CO)O1)NCc1cccnc1	41.5*	.	.	.	.	-6.9	i	-5.0
COC(=O)C1CCN(C(c2ccc(OC)c(OC)c2)c2sc3nc(C)nn3c2O)CC1 (stereo unspecified)	45.0*	1.6	14.6	0.8	0.0	-8.0	13.8	-7.3
Nn1c(SCCOc2ccc(Cl)cc2)nnc1-c1cccnc1	.	1.8	-3.1	0.0	-1.6	.	.	.
O=C(C1CCOCC1)N1CC[C@@H]2[C@H]1c1cc(Br)ccc1N[C@@H]2CO	73.7*	.	.	.	.	1.6	i	-0.2
O=C(NCC[C@@H]1CC[C@H](NS(=O)(=O)c2ccccc2F)[C@H](CO)O1)c1ccc(F)cc1	2.3	.	.	.	.	.	.	.
C/C=C(/C)C(=O)OC(C)(C)[C@@H]1Cc2c(ccc3ccc(=O)oc23)O1	52.8*	+	7.6	5.6	-4.0	3.9	15.3	2.9
CC(=O)c1ccc(NC(=O)COC(=O)Cc2ccsc2)cc1	47.4*	1.2	-4.5	11.7	0.6	-6.2	11.8	-2.6
C[C@@H](NC(=O)C[C@@H]1CC[C@@H]2[C@H](COC[C@H](O)CN2C(=O)Nc2cccc(Cl)c2)O1)c1ccccc1	1.4	.	.	.	.	.	.	.
CCOc1cc(S(=O)(=O)N2CCC(Cc3ccccc3)CC2)c(OCC)cc1-n1cnnn1	-0.1	7.5	20.4	5.5	-2.0	.	.	.
